Among the data in PubChem BioAssay are viability values, retold here.

Usually viability stands for a read-out of living cells in per cent, often relative to untreated cells.

Activity calls are given as the source filed them.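 Rule for the calls: active = viability at or under a set limit in both replicates, limit being median viability minus 3 SD (cut at about 48% in these data, passing the limit was not always enough); inconclusive = at or under the limit in just one replicate; inactive = at or above the limit in both replicates.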

A short description of the assay: H69AR cell proliferation blockers – human, duplicate replicates, primary screen (AID 580).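 Note: 100% = mean luminescence of untreated wells and 0% = no signal.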 Conditions: H69AR lung tumor cells viability, ATP luminescence, 72 h; at 10 µM; hits give low values.
Take `C=C(c1cccc2ccccc12)P(=O)(O)O`: the viability was 92.9% (inactive). Consider `COc1cc(NC(=O)c2cc(CC(C)C)on2)c(OC)cc1Cl`, for which the viability was 88.9% (inactive).

As for `COc1ccccc1-n1c(SCC(N)=O)nnc1-c1ccccc1`, the viability is 87.7% (inactive).

With `Cc1coc2cc3oc(=O)c4c(c3cc12)CCC4`, the viability was 104% (inactive). As for `COc1ccc(NC(=O)CN2CCN(S(=O)(=O)c3ccc(Cl)cc3)CC2)cc1`, the figure is 81.8% (inactive); as for `COc1cc(-c2nc(S(=O)(=O)c3ccccc3)c(N3CCOCC3)o2)cc(OC)c1OC`, 87.1% (inactive). To `CCC(C)(C)NC(=O)C(OC(=O)c1ccco1)c1ccccc1OC` (stereo unspecified) belongs 106% (inactive). As for `COc1ccc(-n2nnc3c(=O)n(C/C=C/c4ccccc4)cnc32)cc1`, the figure is 86.1% (inactive). For the compound `Cc1ccc(S(=O)(=O)N2CCOCC2)cc1C(=O)Nc1ccccn1`, the viability was 93.8% (inactive).

As to `CCOc1ccccc1NC(=O)NC1CCN(CC(=O)Nc2ccc3c(c2)OCCO3)CC1`, the viability was 86.8% (inactive). With `O=C(CCNS(=O)(=O)c1ccc(Cl)cc1)NCc1ccccn1`, the viability was 89.7% (inactive).

Consider `COCCNC(=O)CSc1nc(-c2ccc(OC)c(OC)c2)cc(C(F)(F)F)n1`, for which the viability is 89% (inactive). To `CCOc1ccc2ccccc2c1/C=N/n1cncn1` belongs 92.3% (inactive); to `CCOC(=O)C1CCCN(C(=O)c2cc(=O)c3ccccc3o2)C1` (stereo unspecified), 97.3% (inactive). As for `COc1ccc(CN(C(=O)c2oc3ccccc3c2C)C2CCS(=O)(=O)C2)cc1` (stereo unspecified), the figure is 90.5% (inactive). In the case of `COC(=O)CCc1c(C)c(C#N)c2nc3ccccc3n2c1N1CCCC1`, the viability was 73.2% (inactive).
